# Experimental data published in the supplement of paper PMC4466140.
# Columns and labels:
# Assay in all cases: SPOT peptide array binding signal intensity (averaged, normalized) (arbitrary units (background-subtracted, floor 0; scale differs between SH3 domains)); higher = stronger binding of the SH3 domain to the peptide
# CaNbp2 = target: CaNbp2
# Summary of the method: (§1)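 GST-fused SH3 domains, from four yeast species, were produced in E. coli BL21(DE3) and captured on glutathione Sepharose. Membranes of cellulose carrying synthetic 15-mer peptides, in which cysteines had been replaced by serines, were exposed to each domain at 10 μg/ml overnight at 4°C in TBS-based blocking buffer. After anti-GST antibody, an HRP anti-mouse secondary and luminol, spots were imaged and quantified using Genespotter. Binding signal is normalized and background-subtracted spot intensity, averaged over replicates, in arbitrary units that differ between domains.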
# CaRvs167 = target: CaRvs167
# Summary of the method: as §1
# CaRvs167-3 = target: CaRvs167-3
# Summary of the method: as §1
# CaSho1 = target: CaSho1
# Summary of the method: as §1
# CaSla1-D1-D2 = target: CaSla1-D1-D2
# Summary of the method: as §1
# CaSla1-D3 = target: CaSla1-D3
# Summary of the method: as §1
# ScAbp1 = target: ScAbp1
# Summary of the method: as §1
# ScBbc1 = target: ScBbc1
# Summary of the method: as §1
# ScBem1-D1 = target: ScBem1-D1
# Summary of the method: as §1
# ScBzz1-D1 = target: ScBzz1-D1
# Summary of the method: as §1
# ScBzz1-D2 = target: ScBzz1-D2
# Summary of the method: as §1
# ScCyk3 = target: ScCyk3
# Summary of the method: as §1
# ScFus1 = target: ScFus1
# Summary of the method: as §1
# ScHof1 = target: ScHof1
# Summary of the method: as §1
# ScHse1 = target: ScHse1
# Summary of the method: as §1
# ScLsb1 = target: ScLsb1
# Summary of the method: as §1
# ScLsb2 = target: ScLsb2
# Summary of the method: as §1
# ScLsb3 = target: ScLsb3
# Summary of the method: as §1
# ScLsb4 = target: ScLsb4
# Summary of the method: as §1
# ScMyo3 = target: ScMyo3
# Summary of the method: as §1
# ScMyo5 = target: ScMyo5
# Summary of the method: as §1
# ScNbp2 = target: ScNbp2
# Summary of the method: as §1
# ScPex13 = target: ScPex13
# Summary of the method: as §1
# ScRvs167 = target: ScRvs167
# Summary of the method: as §1
# ScSho1 = target: ScSho1
# Summary of the method: as §1
# ScSla1-D1-D2 = target: ScSla1-D1-D2
# Summary of the method: as §1
# ScSla1-D3 = target: ScSla1-D3
# Summary of the method: as §1
# SpAbp1-D1 = target: SpAbp1-D1
# Summary of the method: as §1
# SpBbc1 = target: SpBbc1
# Summary of the method: as §1
# SpBzz1-D1 = target: SpBzz1-D1
# Summary of the method: as §1
# SpBzz1-D2 = target: SpBzz1-D2
# Summary of the method: as §1
# SpCyk3 = target: SpCyk3
# Summary of the method: as §1
# SpHof1 = target: SpHof1
# Summary of the method: as §1
# SpHof1-2 = target: SpHof1-2
# Summary of the method: as §1
# SpHof1-3 = target: SpHof1-3
# Summary of the method: as §1
# SpHse1 = target: SpHse1
# Summary of the method: as §1
# SpLsb1 = target: SpLsb1
# Summary of the method: as §1
# SpLsb4 = target: SpLsb4
# Summary of the method: as §1
# SpMyo1 = target: SpMyo1
# Summary of the method: as §1
# SpNbp2 = target: SpNbp2
# Summary of the method: as §1
# SpPex13 = target: SpPex13
# Summary of the method: as §1
# SpRvs167 = target: SpRvs167
# Summary of the method: as §1
# SpSla1-D1-D2 = target: SpSla1-D1-D2
# Summary of the method: as §1
# SpSla1-D3 = target: SpSla1-D3
# Summary of the method: as §1
# AgAbp1 = target: AgAbp1
# Summary of the method: as §1
# AgBbc1 = target: AgBbc1
# Summary of the method: as §1
# AgBem1-D1 = target: AgBem1-D1
# Summary of the method: as §1
# AgBzz1-D1 = target: AgBzz1-D1
# Summary of the method: as §1
# AgBzz1-D2 = target: AgBzz1-D2
# Summary of the method: as §1
# AgCyk3 = target: AgCyk3
# Summary of the method: as §1
# AgFus1 = target: AgFus1
# Summary of the method: as §1
# AgHof1 = target: AgHof1
# Summary of the method: as §1
# AgHse1 = target: AgHse1
# Summary of the method: as §1
# AgLsb1 = target: AgLsb1
# Summary of the method: as §1
# AgLsb4 = target: AgLsb4
# Summary of the method: as §1
# AgMyo5 = target: AgMyo5
# Summary of the method: as §1
# AgNbp2 = target: AgNbp2
# Summary of the method: as §1
# AgRvs167 = target: AgRvs167
# Summary of the method: as §1
# AgSho1 = target: AgSho1
# Summary of the method: as §1
# AgSla1-D1-D2 = target: AgSla1-D1-D2
# Summary of the method: as §1
# AgSla1-D3 = target: AgSla1-D3
# Summary of the method: as §1
# CaAbp1-D1 = target: CaAbp1-D1
# Summary of the method: as §1
# CaAbp1-D2 = target: CaAbp1-D2
# Summary of the method: as §1
# CaBbc1 = target: CaBbc1
# Summary of the method: as §1
# CaBem1-D1 = target: CaBem1-D1
# Summary of the method: as §1
# CaBzz1-D1 = target: CaBzz1-D1
# Summary of the method: as §1
# CaBzz1-D2 = target: CaBzz1-D2
# Summary of the method: as §1
# CaCyk3 = target: CaCyk3
# Summary of the method: as §1
# CaFus1 = target: CaFus1
# Summary of the method: as §1
# CaHof1 = target: CaHof1
# Summary of the method: as §1
# CaHse1 = target: CaHse1
# Summary of the method: as §1
# CaLsb1 = target: CaLsb1
# Summary of the method: as §1
# CaLsb4 = target: CaLsb4
# Summary of the method: as §1
# CaMyo5 = target: CaMyo5
# Summary of the method: as §1
binder,measurement,setting,value
SSSSSPPPLPTRRDH,SPOT peptide array binding signal intensity,CaNbp2,24.5
same,SPOT peptide array binding signal intensity,CaRvs167,1510
same,SPOT peptide array binding signal intensity,CaRvs167-3,7.25
same,SPOT peptide array binding signal intensity,CaSho1,6.5
same,SPOT peptide array binding signal intensity,CaSla1-D1-D2,76
same,SPOT peptide array binding signal intensity,CaSla1-D3,3.25
same,SPOT peptide array binding signal intensity,ScAbp1,≤ 0
same,SPOT peptide array binding signal intensity,ScBbc1,4
same,SPOT peptide array binding signal intensity,ScBem1-D1,≤ 0
same,SPOT peptide array binding signal intensity,ScBzz1-D1,≤ 0
same,SPOT peptide array binding signal intensity,ScBzz1-D2,12
same,SPOT peptide array binding signal intensity,ScCyk3,1
same,SPOT peptide array binding signal intensity,ScFus1,20
same,SPOT peptide array binding signal intensity,ScHof1,9.75
same,SPOT peptide array binding signal intensity,ScHse1,15
same,SPOT peptide array binding signal intensity,ScLsb1,1340
same,SPOT peptide array binding signal intensity,ScLsb2,349
same,SPOT peptide array binding signal intensity,ScLsb3,5910
same,SPOT peptide array binding signal intensity,ScLsb4,7200
same,SPOT peptide array binding signal intensity,ScMyo3,460
same,SPOT peptide array binding signal intensity,ScMyo5,166
same,SPOT peptide array binding signal intensity,ScNbp2,≤ 0
same,SPOT peptide array binding signal intensity,ScPex13,1560
same,SPOT peptide array binding signal intensity,ScRvs167,2180
same,SPOT peptide array binding signal intensity,ScSho1,26.5
same,SPOT peptide array binding signal intensity,ScSla1-D1-D2,51
same,SPOT peptide array binding signal intensity,ScSla1-D3,10
same,SPOT peptide array binding signal intensity,SpAbp1-D1,22.5
same,SPOT peptide array binding signal intensity,SpBbc1,13
same,SPOT peptide array binding signal intensity,SpBzz1-D1,406
same,SPOT peptide array binding signal intensity,SpBzz1-D2,9.75
same,SPOT peptide array binding signal intensity,SpCyk3,2
same,SPOT peptide array binding signal intensity,SpHof1,8.75
same,SPOT peptide array binding signal intensity,SpHof1-2,54.5
same,SPOT peptide array binding signal intensity,SpHof1-3,8.75
same,SPOT peptide array binding signal intensity,SpHse1,35
same,SPOT peptide array binding signal intensity,SpLsb1,1530
same,SPOT peptide array binding signal intensity,SpLsb4,6770
same,SPOT peptide array binding signal intensity,SpMyo1,308
same,SPOT peptide array binding signal intensity,SpNbp2,6
same,SPOT peptide array binding signal intensity,SpPex13,6.5
same,SPOT peptide array binding signal intensity,SpRvs167,2880
same,SPOT peptide array binding signal intensity,SpSla1-D1-D2,11
same,SPOT peptide array binding signal intensity,SpSla1-D3,9.5
LKPPIGRPPKFPKSP,SPOT peptide array binding signal intensity,AgAbp1,926
same,SPOT peptide array binding signal intensity,AgBbc1,160
same,SPOT peptide array binding signal intensity,AgBem1-D1,27
same,SPOT peptide array binding signal intensity,AgBzz1-D1,57
same,SPOT peptide array binding signal intensity,AgBzz1-D2,4
same,SPOT peptide array binding signal intensity,AgCyk3,≤ 0
same,SPOT peptide array binding signal intensity,AgFus1,≤ 0
same,SPOT peptide array binding signal intensity,AgHof1,300
same,SPOT peptide array binding signal intensity,AgHse1,≤ 0
same,SPOT peptide array binding signal intensity,AgLsb1,≤ 0
same,SPOT peptide array binding signal intensity,AgLsb4,≤ 0
same,SPOT peptide array binding signal intensity,AgMyo5,1220
same,SPOT peptide array binding signal intensity,AgNbp2,≤ 0
same,SPOT peptide array binding signal intensity,AgRvs167,0.583
same,SPOT peptide array binding signal intensity,AgSho1,≤ 0
same,SPOT peptide array binding signal intensity,AgSla1-D1-D2,21.5
same,SPOT peptide array binding signal intensity,AgSla1-D3,≤ 0
same,SPOT peptide array binding signal intensity,CaAbp1-D1,1440
same,SPOT peptide array binding signal intensity,CaAbp1-D2,2140
same,SPOT peptide array binding signal intensity,CaBbc1,1150
same,SPOT peptide array binding signal intensity,CaBem1-D1,98
same,SPOT peptide array binding signal intensity,CaBzz1-D1,239
same,SPOT peptide array binding signal intensity,CaBzz1-D2,165
same,SPOT peptide array binding signal intensity,CaCyk3,16.5
same,SPOT peptide array binding signal intensity,CaFus1,49
same,SPOT peptide array binding signal intensity,CaHof1,≤ 0
same,SPOT peptide array binding signal intensity,CaHse1,1.5
same,SPOT peptide array binding signal intensity,CaLsb1,≤ 0
same,SPOT peptide array binding signal intensity,CaLsb4,2
same,SPOT peptide array binding signal intensity,CaMyo5,45.5
same,SPOT peptide array binding signal intensity,CaNbp2,≤ 0
same,SPOT peptide array binding signal intensity,CaRvs167,0.917
same,SPOT peptide array binding signal intensity,CaRvs167-3,3.12
same,SPOT peptide array binding signal intensity,CaSho1,≤ 0
same,SPOT peptide array binding signal intensity,CaSla1-D1-D2,908
same,SPOT peptide array binding signal intensity,CaSla1-D3,3.25
same,SPOT peptide array binding signal intensity,ScAbp1,887
same,SPOT peptide array binding signal intensity,ScBbc1,7
same,SPOT peptide array binding signal intensity,ScBem1-D1,≤ 0
same,SPOT peptide array binding signal intensity,ScBzz1-D1,≤ 0
same,SPOT peptide array binding signal intensity,ScBzz1-D2,≤ 0
same,SPOT peptide array binding signal intensity,ScCyk3,0.25
same,SPOT peptide array binding signal intensity,ScFus1,≤ 0
same,SPOT peptide array binding signal intensity,ScHof1,≤ 0
same,SPOT peptide array binding signal intensity,ScHse1,19.8
same,SPOT peptide array binding signal intensity,ScLsb1,1.5
same,SPOT peptide array binding signal intensity,ScLsb2,≤ 0
same,SPOT peptide array binding signal intensity,ScLsb3,64.8
same,SPOT peptide array binding signal intensity,ScLsb4,≤ 0
same,SPOT peptide array binding signal intensity,ScMyo3,1390
same,SPOT peptide array binding signal intensity,ScMyo5,682
same,SPOT peptide array binding signal intensity,ScNbp2,≤ 0
same,SPOT peptide array binding signal intensity,ScPex13,≤ 0
same,SPOT peptide array binding signal intensity,ScRvs167,≤ 0
same,SPOT peptide array binding signal intensity,ScSho1,4.5
same,SPOT peptide array binding signal intensity,ScSla1-D1-D2,88.5
same,SPOT peptide array binding signal intensity,ScSla1-D3,13.6
same,SPOT peptide array binding signal intensity,SpAbp1-D1,455
same,SPOT peptide array binding signal intensity,SpBbc1,7.25
same,SPOT peptide array binding signal intensity,SpBzz1-D1,894
same,SPOT peptide array binding signal intensity,SpBzz1-D2,≤ 0
same,SPOT peptide array binding signal intensity,SpCyk3,≤ 0
same,SPOT peptide array binding signal intensity,SpHof1,1.38
same,SPOT peptide array binding signal intensity,SpHof1-2,≤ 0
same,SPOT peptide array binding signal intensity,SpHof1-3,88.2
same,SPOT peptide array binding signal intensity,SpHse1,11.5
same,SPOT peptide array binding signal intensity,SpLsb1,3.75
same,SPOT peptide array binding signal intensity,SpLsb4,29.5
same,SPOT peptide array binding signal intensity,SpMyo1,1430
same,SPOT peptide array binding signal intensity,SpNbp2,≤ 0
same,SPOT peptide array binding signal intensity,SpPex13,≤ 0
same,SPOT peptide array binding signal intensity,SpRvs167,1.33
same,SPOT peptide array binding signal intensity,SpSla1-D1-D2,≤ 0
same,SPOT peptide array binding signal intensity,SpSla1-D3,2.5
